# Laboratory results from article PMC4336329 (PLoS ONE, 2015).
# The campaign covered roughly 310,000 compounds. About 14,000 (4.5%) showed an effect of 50% or more. Effects have a minus sign here. The list comes from a sample in which strong results are over-represented; it also holds similar structures and randomly drawn compounds.
# Target: human ether-à-go-go-related gene (hERG) potassium channel (human, UniProt Q12809)
# Test: primary screen, population patch clamp on CHO cells stably expressing hERG; higher = less effect of the substance
# 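Further: peak tail current of the secondary pulse compared with the same well before compound.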
# human ether-à-go-go-related gene (hERG) potassium channel, sequence (Q12809 whole entry, looked up): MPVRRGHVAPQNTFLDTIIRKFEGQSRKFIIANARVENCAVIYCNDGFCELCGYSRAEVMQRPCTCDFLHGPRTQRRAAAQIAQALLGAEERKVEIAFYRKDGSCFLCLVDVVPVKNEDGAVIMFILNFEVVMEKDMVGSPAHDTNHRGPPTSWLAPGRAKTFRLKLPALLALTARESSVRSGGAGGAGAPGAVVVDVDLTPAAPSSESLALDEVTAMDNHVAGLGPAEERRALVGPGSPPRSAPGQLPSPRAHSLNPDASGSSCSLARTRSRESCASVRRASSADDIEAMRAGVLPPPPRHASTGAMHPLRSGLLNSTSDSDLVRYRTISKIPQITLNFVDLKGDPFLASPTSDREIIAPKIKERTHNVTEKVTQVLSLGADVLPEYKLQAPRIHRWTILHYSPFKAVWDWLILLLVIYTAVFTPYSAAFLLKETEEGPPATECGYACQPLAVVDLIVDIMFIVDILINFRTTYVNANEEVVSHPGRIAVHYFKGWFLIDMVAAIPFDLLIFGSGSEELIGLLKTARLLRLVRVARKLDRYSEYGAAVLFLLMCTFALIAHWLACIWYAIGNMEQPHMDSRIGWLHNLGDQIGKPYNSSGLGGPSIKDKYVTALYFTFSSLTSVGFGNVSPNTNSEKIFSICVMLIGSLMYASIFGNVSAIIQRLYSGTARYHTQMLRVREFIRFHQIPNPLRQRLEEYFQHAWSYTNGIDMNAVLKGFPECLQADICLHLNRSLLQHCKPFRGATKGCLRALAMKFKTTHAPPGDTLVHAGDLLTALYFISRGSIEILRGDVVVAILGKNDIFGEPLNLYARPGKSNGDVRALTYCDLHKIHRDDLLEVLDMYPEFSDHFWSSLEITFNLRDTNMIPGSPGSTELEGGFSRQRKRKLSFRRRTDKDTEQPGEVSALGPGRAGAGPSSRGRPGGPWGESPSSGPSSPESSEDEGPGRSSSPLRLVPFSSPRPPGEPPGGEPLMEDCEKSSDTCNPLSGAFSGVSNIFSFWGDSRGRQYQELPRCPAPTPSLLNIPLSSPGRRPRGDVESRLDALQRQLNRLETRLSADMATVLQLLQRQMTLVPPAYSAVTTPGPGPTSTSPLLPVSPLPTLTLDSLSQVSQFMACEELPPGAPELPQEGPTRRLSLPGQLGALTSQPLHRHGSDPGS
row,Structure (SMILES),"hERG current change (%, negative = inhibition) at 10uM"
1,Cn1c(=O)c2c(n(C)c1=O)=NC1(CCCCC1)ON=2,-15.4%
2,COc1ccc(CN2CCC(C(=O)c3ccc(Cl)cc3)CC2)cc1,-78.7%
3,CCOc1ccc(S(=O)(=O)NC(Cc2cnc[nH]2)C(=O)O)cc1 (centres unmarked),18.5%
4,Cc1cccc(NC(=O)CNC(=O)CN2CCN(C)CC2)c1C,7.6%
5,COCCCN(C(=O)CCOc1ccc(C)cc1)c1c(N)n(Cc2ccccc2)c(=O)[nH]c1=O,-20.2%
6,Cl.O=C(c1ccccc1)N1CCN(CC(O)COc2cccc3ccccc23)CC1 (centres unmarked),-28.1%
7,O=C1Nc2ccc(C(F)(F)F)cc2N2CCCC12 (centres unmarked),-1.52%
8,Fc1ccc(CNCCc2ccccc2)cc1.O=C(O)C(=O)O,-18.2%
9,Clc1ccc(-n2nnnc2-c2ccccc2)cc1,-0.933%
10,NC(=O)CSc1nc(-c2ccccc2)nc2c1CCCC2,5.92%
11,COc1cc(S(=O)(=O)NC2CCCC2)ccc1F,1.19%
12,CCc1ccc(NC(=O)C(=O)NCC2CCCO2)cc1 (centres unmarked),10%
13,COc1ccc(/C=N/NC(C)(C)C)c(OC)c1.Cl,12.3%
14,COc1ccccc1NC(=O)c1ccccc1NS(C)(=O)=O,-1.12%
15,Cc1cccc(C)c1OCc1cc(C(=O)N(C)Cc2nc3ccccc3[nH]2)no1,-70.6%
16,CCOC(=O)c1cnc2c(OC)cccc2c1NCc1cccnc1,-72.2%
17,C=CCc1ccc(OCCN2CCc3ccccc3C2)c(OC)c1.O=C(O)C(=O)O,-67.6%
18,COc1cccc(NC(=S)N(Cc2ccccn2)Cc2ccccc2Cl)c1,5.73%
19,CCC(=O)N1N=C(c2cccs2)CC1c1ccc(OC)cc1 (centres unmarked),15.9%
20,Cc1ccc(-c2nnc(OCc3cccnc3)c3ccccc23)cc1,-75.7%
21,COc1ccc(C(=O)c2cnc[nH]2)cc1OC,10.9%
22,CCCCn1c(SC(C)C(=O)NCC2CCCO2)nc2cc(C(=O)OC)ccc2c1=O (centres unmarked),-44.9%
23,CCn1c(SCc2ccc(C(=O)Nc3nccs3)cc2)nnc1-c1ccc(NC(C)=O)cc1,1.21%
24,CNC(=S)N/N=C/c1ccc(N2CCOCC2)s1,51.6%
25,COc1ccc(S(=O)(=O)N2CCN(C/C=C/c3ccccc3)CC2)cc1NC(C)=O,-77.9%
26,CC(C)(C)c1ccc(SCCc2ccncc2)cc1,3.48%
27,CCC(C(=O)NCCC1=CCCCC1)n1nc(C)c2c(C)n(-c3ccccc3)nc2c1=O (centres unmarked),-48.6%

row,Structure (SMILES),"hERG current change (%, negative = inhibition) at 10uM"
1,Cn1c(C(=O)N2CCCC(C(=O)NCc3cccs3)C2)cc2sccc21 (centres unmarked),-16.1%
2,CC(C)c1csc(CN2CCN(Cc3ccccc3)C(CCO)C2)n1 (centres unmarked),-26.3%
3,COc1cc2c(cc1OC)CN(CC(=O)Nc1ccc(F)cc1)CC2,-7.62%
4,Cn1nc(C(=O)Nc2nc3ccc(S(C)(=O)=O)cc3s2)ccc1=O,-20.7%
5,CCCCN(CCCC)CC(O)CN(c1cc([N+](=O)[O-])ccc1OC)S(=O)(=O)c1ccccc1 (centres unmarked),-67%
6,CC(=O)Nc1ccc(NC(=O)c2c(-c3ccccc3)noc2C)cn1,15.9%
7,COc1ccc(C(C)=O)cc1Cn1nc(C)c([N+](=O)[O-])c1C,18.5%
8,CCCCn1c(=O)[nH]c(=O)c2c1nc(-c1ccccc1F)n2Cc1ccccc1OC,11.5%
9,C[C@H](NC(=O)OCc1ccccc1)C(=O)NNC(=O)[C@H](Cc1ccccc1)NC(=O)OC(C)(C)C,31.2%
10,Cc1cc(C)cc(Oc2ccc(N)cc2)c1,-15.1%
11,O=C(CSc1nnc(-c2ccc(Br)cc2)n1CCc1ccccc1)NC1CCS(=O)(=O)C1 (centres unmarked),-86.8%
12,O=C(COC(=O)c1cccc(Cl)c1)Nc1cc(Cl)ccc1Oc1ccccc1,15.1%
13,CCCCN(CC)CCCNC(=S)Nc1ccc2nc(N3CCN(C)CC3)cc(C)c2c1,5.19%
14,Cc1c(CN2CCN(C)C(CCO)C2)[nH]c2c(Cl)cccc12 (centres unmarked),-42%
15,COC(=O)C1CCN(Cc2c(C(=O)N3C[C@@H](C)O[C@@H](C)C3)nc3ccc(Cl)cn23)CC1,21.1%
16,C=CCN1C(=O)c2ccc(C(=O)OCC(=O)N3CCN(c4ccccc4)CC3)cc2C1=O,7.02%
17,CSCC(NS(=O)(=O)c1ccc(C)cc1)C(=O)O (centres unmarked),8.98%
18,CC12CC3CC(C)(C1)CC(NCc1ccncc1)(C3)C2.Cl,-58.7%
19,Cc1ccc(N2C(=O)NC(=O)C(CCc3ccccn3)(Cc3ccc(F)cc3)C2=O)cc1 (centres unmarked),12.9%
20,COc1cccc(/C=N/NC(=O)CCNc2n[nH]c(=O)[nH]c2=O)c1OC,15.9%
21,Cc1cccc(C(=O)Nc2ccc(C(=O)/C=C/c3cccs3)cc2)c1,7.48%
22,COCCNc1nc(SC)nc2sc3c(c12)CCN(C)C3,-71.2%
23,CCOC(=O)C1(Cc2ccccc2C(F)(F)F)CCN(C2CCSC2)CC1 (centres unmarked),-25.2%
24,Cc1nn(Cc2ccccc2)c(C)c1NC(=O)CCCn1nc(C)c([N+](=O)[O-])c1C,-16.3%
25,COc1cccc(OC)c1NC(=O)CN1CCC(NC(=O)c2cccc(F)c2)CC1,1.5%
26,COc1ccc(C(=O)Nc2ncc(C)s2)cc1S(=O)(=O)N1CCCC1,17.5%
